This is a sample that favours compounds with a hit; in the whole collection about 4.3% have one here.
FGF22 binding – binders of recombinant human FGF22 by thermal shift; Q9HCT0; SYPRO orange fluorescence; percent of sucrose octasulfate shift, DMSO zero; activity (Tm shift, normalised), % at 9.99 µM; 340,000 tested, 1.5% active;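 active = mean Tm shift, scaled 0 neutral to 100 positive control, at about 1.3% or above, every replicate too, limit read from the data; inconclusive = no clear call, values can overlap the other calls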
MITF TRPM1 HTS – increases MITF-driven TRPM1 promoter luciferase signal; SK-MEL-5 TRPM1-promoter luciferase, 24 h; % of positive control, neutral wells = 0; activation, % at 12.5 µM; 300,000 tested, 0.75% active;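 active = mean activation of at least 80% with every replicate also reaching 80%; inconclusive = mean reaches 80% but some replicate falls short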;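 note: 0% = neutral control wells and 100% = parthenolide positive control wells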
MLL AF4-AF9 inh – MLL-AF4/AF9 protein interaction inhibition | P42568 | AlphaScreen, biotin-AF4 peptide binding to FLAG-AF9 | inhibition, % at 10 µM | 350,000 tested, 0.47% active | AID 651704;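 active = every replicate reaching a set inhibition limit, whatever the replicate mean, cut at about 25% in these data; inconclusive = mean inhibition reaches that limit but some replicates miss it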;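 note: 0% = plate neutral control median and 100% = total signal loss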
Target sequence (P42568 whole entry, looked up): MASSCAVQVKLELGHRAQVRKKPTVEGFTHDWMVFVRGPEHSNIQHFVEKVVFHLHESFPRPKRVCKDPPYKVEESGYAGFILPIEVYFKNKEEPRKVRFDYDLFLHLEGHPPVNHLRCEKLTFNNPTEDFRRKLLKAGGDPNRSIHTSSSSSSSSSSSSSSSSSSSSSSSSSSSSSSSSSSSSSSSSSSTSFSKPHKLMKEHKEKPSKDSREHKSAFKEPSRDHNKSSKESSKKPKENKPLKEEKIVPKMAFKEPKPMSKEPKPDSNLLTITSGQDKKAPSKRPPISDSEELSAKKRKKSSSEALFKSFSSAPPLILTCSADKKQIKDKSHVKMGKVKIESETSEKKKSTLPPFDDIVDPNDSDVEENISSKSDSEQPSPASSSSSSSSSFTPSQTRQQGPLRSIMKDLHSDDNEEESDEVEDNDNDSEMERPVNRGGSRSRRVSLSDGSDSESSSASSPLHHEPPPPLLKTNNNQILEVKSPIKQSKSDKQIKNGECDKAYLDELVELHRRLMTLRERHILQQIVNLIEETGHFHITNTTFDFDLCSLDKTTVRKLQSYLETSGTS
SMARCA2 activ – SMARCA2 function activation, primary screen | MG213 cells, MMTV-luciferase reporter, dexamethasone, overnight | activation, % at 9.1 µM | 370,000 tested, 1% active | AID 652017; in the data active = activation above about 7.8%;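 note: 0% = vehicle wells and 100% = reference activator wells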
esBAF inh – SWI/SNF esBAF complex inhibition. reporter increase, % at 12.5 µM. 350,000 tested, 2% active. mouse ES cells, Bmi1-luciferase knock-in reporter, 24 h; 100% = twice the neutral-well signal. AID 602393; in the data active = activation above about 40%; inconclusive = no clear call, values can overlap the other calls;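 note: 0% = median of the plate's neutral control wells and 100% = double that signal; a rise in the Bmi1 reporter signal indicates esBAF inhibition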
Wnt bcat act – Wnt/beta-catenin pathway activation; Wnt/beta-catenin reporter cell assay, activator, plate reader; activation, % at 9.35 µM; 300,000 tested, 1.2% active; AID 743398; in the data active = activation above about 30%, passing the limit was not always enough; inconclusive = no clear call, values can overlap the other calls;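 note: 0% = neutral control wells and 100% = positive control wells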
SMARCA2 act conf – SMARCA2 activation, confirmation screen; 3,500 tested, 30% active; AID 652260; MG213 cells, MMTV-luciferase with dexamethasone, luminescence, overnight; MG213 cells expressing E1A, Rb sequestered; DMSO wells 0%, reference activator 100%; activation, % at 9.1 µM; shares compounds with SMARCA2 activ;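 active = activation above its plate's cutoff, the mean activation of tested wells plus 3 SD, cut at about 7.9% in these data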
GAL4-VP16 Luc – activates GAL4-VP16 luciferase, flagging SMARCA2 activator hits; shares compounds with SMARCA2 activ; HEK293 GAL4-VP16 pG5luc reporter, luciferase luminescence; scaled: DMSO wells 0%, SAHA wells 100%; activation, % at 9.1 µM; 3,500 tested, 41% active; AID 686939;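 active = activation above the solvent-only control well mean plus 3 SD, averaged across control plates, cut at about 5.2% in these data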
The depositor's hits bear a star; u = inconclusive; x = no result given; ! = a repeat was not active.

SMILES	FGF22 binding	MITF TRPM1 HTS	MLL AF4-AF9 inh	SMARCA2 activ	esBAF inh	Wnt bcat act	SMARCA2 act conf	GAL4-VP16 Luc
CCOC(=O)C1CCN(Cc2nc3ccc([N+](=O)[O-])cc3c(=O)n2-c2ccc(OC)cc2OC)CC1	0	-1	-2	9.1*	48*	13	0	2
O=C(Nc1ccccc1)c1ccc(NCC2CCCO2)c([N+](=O)[O-])c1 (stereo not drawn)	x	39	x	8.8*	x	15	2	4
Cc1cccc2cc3ccccc3nc12	0	x	-1	-3	x	11	x	x
CC(C)N1CCCCC(NC(=O)c2cccc(C(F)(F)F)c2)C1=O (stereo not drawn)	x	x	x	8.8*	x	x	1	0
Cc1ccc(S(=O)(=O)N(C)C[C@H]2OCCCC[C@H](C)Oc3ccc(NC(=O)Nc4c(C)noc4C)cc3C(=O)N([C@H](C)CO)C[C@H]2C)cc1	1	x	-1	x	-2	x	x	x
CCOC(=O)C1CCN(C(=O)Cn2cnc3sc(C)c(S(=O)(=O)N4CCC(C)CC4)c3c2=O)CC1	0	3	3	8.1*	-3	-1	-2	-1
CCN(CC)Cc1cc(Nc2ccnc3cc(Cl)ccc23)ccc1O	0	-4	9	8.2*	-4	-4	20*!	-2
O=C(Nc1ccc2nccnc2c1)Nc1ccccc1Cl	0	53	-2	8.9*	20	9	1	6.8*
C=CCN(CC=C)c1nc2ccccc2nc1C(C#N)C(=O)OCCOC (stereo not drawn)	x	x	x	-1	-1	-1	x	x
CCOCCCNC(=O)/C(C#N)=C/c1ccc([N+](=O)[O-])o1	1	-62	-3	12*	1	1	-16	2
COc1ccc(OCC(=O)NCCc2c[nH]c3ccccc23)cc1	1	5	0	2	x	0	x	x
Cc1ccc(N2Cc3ccccc3C2=O)cc1	0	3	-2	10*	-21	12	3	5
CC(C)(C(=O)c1ccccc1)/[N+]([O-])=C/c1ccc(F)cc1	x	-2	x	9.8*	8	x	-1	-1
C[C@@H]1CN([C@@H](C)CO)C(=O)c2cccc(NC(=O)C3CCCCC3)c2O[C@@H]1CN(C)C	0	x	-2	x	-1	x	x	x
Cc1ccc(S(=O)(=O)NC(=O)NC(C)c2ccc(F)cc2)cc1 (stereo not drawn)	0	-6	-7	8.0*	1	-3	0	1
O=C(Nc1ccc2c(c1)OCO2)c1cccs1	x	39	x	10*	u	x	12*	9.6*
CC(=O)C1=C(S(=O)(=O)c2ccc(C)cc2)CS(=O)(=O)C1	1	-10	-8	9.1*	x	9	15*	2
COc1cc(-c2nnc(-c3cccs3)o2)cc(OC)c1OC	x	0	x	-1	6	x	x	x
CCOc1ccc(NC(=O)C/C(C)=N/NC(=O)c2cnccn2)cc1	0	-9	-6	8.9*	6	-2	3	3
CC(=O)Nc1nc(C)cs1	0	-5	-6	2	6	0	x	x
Cc1ccc(C(=O)Nc2cccc(C(=O)N3CCOCC3)c2)cc1	x	9	x	16*	21	41*	8.3*	3
COc1ccc2c(c1)c(=O)c(C(=O)c1ccccc1)cn2Cc1ccccc1	0	-10	-1	-2	-5	3	x	x
CCn1c(SCC(=O)c2ccc(F)cc2)nnc1-c1ccoc1C	x	26	x	9.6*	21	9	4	2
COc1ccc(Cc2nc3ccc(C(=O)NCCSC)cc3o2)cc1	0	x	-15	3	28	5	x	x
CCC(=O)Nc1ccc(NC(=O)c2cc3ccccc3o2)cc1	x	44	x	6	29	x	x	x
SMILES	FGF22 binding	MITF TRPM1 HTS	MLL AF4-AF9 inh	SMARCA2 activ	esBAF inh	Wnt bcat act	SMARCA2 act conf	GAL4-VP16 Luc
CN1CCN(c2ccc(NC(=O)c3ccc(-c4ccc(Cl)cc4)o3)cc2)CC1	1	-12	3	9.1*	-56	1	7	0
Cc1ccccc1OCc1nc2c3c(ncn2n1)-c1ccccc1CC31CCCC1	x	4	x	1	-1	x	x	x
O=c1cc(-c2cccc(Cl)c2)oc2cccc(O)c12	0	14	4	1	39	7	x	x
CC(C)NC(=O)N1CCCCN2[C@@H](CO)[C@H](c3ccc(C#Cc4ccccc4)cc3)[C@@H]2C1	0	x	6	x	x	x	x	x
CCOC(=O)C1CCCCN1Cc1cccc(F)c1 (stereo not drawn)	0	1	-10	8.8*	1	-2	1	0
C[C@@H]1CN([C@H](C)CO)C(=O)c2cc(C#CC3CCCC3)cnc2O[C@H]1CN(C)S(=O)(=O)c1cccc(F)c1	0	x	2	x	8	x	x	x
O=c1cc2[nH]c3ccccc3c(=O)n2nc1-c1ccccc1	x	43	x	8.7*	9	x	9.5*	6.2*
Cc1ccccc1-c1nc(-c2ccc(Br)o2)no1	0	32	-1	6	15	u	x	x
O=C(Nc1ccc(-c2nc3ccccc3[nH]2)cc1)c1ccc2c(c1)OCO2	0	-41	-1	19*	45*	-13	13*	4
N#C[C@H]1[C@@H](c2ccccc2)[C@H](CO)N1C(=O)CN1CCOCC1	0	x	-1	x	4	x	x	x
O=S(=O)(c1ccccc1F)N1CCCCN2[C@@H](CO)[C@@H](c3ccc(-c4ccncc4)cc3)[C@@H]2C1	0	x	6	x	x	x	x	x
O=C(Nc1ccc(N2CCOCC2)cc1)c1nc2ccccc2s1	0	36	-2	12*	-46	18	8.5*	12*
CN1C(=O)c2cc(NC(=O)NC3CCCC3)ccc2OC[C@H]2O[C@@H](CC(=O)NC3CCC3)CC[C@H]21	0	x	-2	x	5	x	x	x
CC(C)(C)c1ccc(-c2noc(CCC(N)=O)n2)cc1	x	x	x	-12	-79	x	x	x
O=C(Nc1ccc(F)cc1F)C1CCN(S(=O)(=O)c2cccnc2)CC1	0	6	0	8.3*	2	-1	0	0
C[C@H](CO)N1C[C@H](C)[C@@H](CN(C)Cc2cccnc2)OCc2cn(nn2)CCCC1=O	x	x	x	x	-2	x	x	x
CCc1ccccc1NC(=O)C1CCCN1S(=O)(=O)c1ccc2c(c1)n(C)c(=O)c(=O)n2C (stereo not drawn)	0	6	-3	8.0*	-3	13	-2	0
COc1nc(Nc2nc3ccccc3c(=O)[nH]2)nc2ccc(C)cc12	0	-30	-5	0	x	-18	x	x
CCn1c(SCC(=O)N2c3ccccc3Sc3ccccc32)nnc1-c1ccco1	x	-10	x	-1	2	x	x	x
CC(C)CC#Cc1ccc2c(c1)O[C@H](CN(C)C(=O)Cc1ccncc1)[C@H](C)CN([C@@H](C)CO)S2(=O)=O	0	x	1	x	-4	x	x	x
Cc1cc(C)cc(-c2nnc(SCC(=O)c3ccc4c(c3)OCCO4)o2)c1	x	-10	x	7	-4	x	x	x
